# Reference: PubChem BioAssay AID504848 (National Center for Advancing Translational Sciences (NCATS), 2011)
# Screen size: about 2,300 compounds; about 1,400 (61%) were called active. Not shown: some 29% with an inconclusive outcome. Calls come from the whole dose curve; as a rule, active = well fitted inhibition curve with a large enough effect; inconclusive = small, poorly fitted or top-dose-only effect, or effect the other way; inactive = no such curve, though single readings can be large or run the other way. So high a share suggests a set chosen from earlier hits. Some of the results follow.
# Assay: Confirmation screen for delayed death inhibitors of the malarial parasite plastid, 96 hour incubation; note: nearly all actives have a fitted effect of over 60% in size
# Settings: P. falciparum luciferase growth in erythrocytes; series mostly up to 28.7 µM
# How it was run: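 Erythrocytes infected with luciferase-expressing P. falciparum (2% hematocrit, 0.1% parasitemia final) in RPMI 1640 with 0.5% Albumax, exposed to compounds 96 h at 37 C, 5% CO2. Growth inhibition read as decreased luciferase luminescence.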
# Potency is the fitted concentration of half-maximal effect.
row,SMILES,Potency
1,COc1cccc(NC(=O)c2ccc(CN3CCN(c4ccccc4)CC3)cc2)c1,14.1 µM (active)
2,Cc1cc(C(C)(C)C)cc(C)c1CCNC(=O)c1c(C)noc1C,10 µM (active)
3,Cc1ccc(Nc2cc(C)nc3ccc(C)cc23)cc1,10 µM (active)
4,O=C1/C(=C/c2ccccc2F)SC(=S)N1CC(=O)N1CCCCC1c1cccnc1 (stereo not drawn),10 µM (active)
5,CCCN1C2=C(C(=O)CCC2)C(c2ccc(O)c(Br)c2)C2=C1CCCC2=O,12.6 µM (active)
6,CCOc1ccccc1NC(=O)c1cc(S(=O)(=O)NCc2ccco2)ccc1F,11.2 µM (active)
7,CCCNC(=O)C(Cc1ccc(F)cc1)NC(=O)c1ccccc1 (stereo not drawn),6.31 µM (active)
8,CCCCCCn1ccc(=N)cc1,3.55 µM (active)
9,CSc1ccc(C2c3[nH]c4ccccc4c3CCN2C(=O)c2ccnn2C)cc1 (stereo not drawn),3.98 µM (active)
10,CCC(=O)Nc1cccc(C(=O)/C=C/c2ccccc2)c1,12.6 µM (active)
11,CC(C)(C)C(=O)NNC(=O)c1cc(C(C)(C)C)nn1Cc1ccccc1,14.1 µM (active)
12,COc1ccc(NC(=O)c2cccc(NC(=O)c3ccccc3)c2)c(OC)c1,8.91 µM (active)
13,CC(C)(C)OC(=O)NCCCCCNC(=O)c1[nH]cnc1C(=O)Nc1nccs1,7.08 µM (active)
14,COc1cc(/C=C2\COC/C(=C\c3cc(OC)c(OC)c(OC)c3)C2=O)cc(OC)c1OC,2.51 µM (active)
15,Cc1cccc(C2Nc3ccccc3C(=O)N2c2ccccc2)n1 (stereo not drawn),inactive
16,CCCN1CCN(C(=O)C2CCN(S(=O)(=O)c3ccc4c(c3)NC(=O)C(C)S4)CC2)CC1 (stereo not drawn),7.08 µM (active)
17,COc1ccc(C)cc1N(CC(=O)Nc1ccc(S(=O)(=O)N2CCCC2)cc1)S(C)(=O)=O,8.91 µM (active)
18,COc1ccc(C2CC(=O)C3=C(C2)Nc2ccccc2NC3c2coc3ccccc3c2=O)cc1OC (stereo not drawn),1.12 µM (active)
19,NC(=O)COc1ccc(C(=O)/C=C2/C(=O)Nc3ccccc32)cc1,inactive
20,Cn1c(CCN2CCCC2)nc2cc(NS(=O)(=O)c3ccc(Cl)cc3)ccc21,6.31 µM (active)

row,SMILES,Potency
1,Brc1ccc2[nH]c3c(c2c1)CCC3,inactive
2,COc1ccc(OC)c(CNC(=O)c2ccc(C)c(NC(=O)C3=C(C)OCCS3)c2)c1,10 µM (active)
3,Cc1cccc(NC(=O)c2cn(-c3ccccc3)nc2-c2ccccc2)c1,14.1 µM (active)
4,Cc1cc(C)cc(NC(=O)c2ccc(CN3CCc4ccccc4C3)cc2)c1,11.2 µM (active)
5,COc1cc(CNc2cccc(C(=O)O)c2)cc(Br)c1OCC(=O)NC(C)(C)C,12.6 µM (active)
6,COc1cc(C(=O)NCc2ccncc2)cc(Br)c1OCc1ccccc1,8.91 µM (active)
7,COc1cc2c(cc1OC)CN(Cc1cc(=O)oc3c(C)c(C)ccc13)CC2,15.8 µM (active)
8,COc1cc2c(cc1NC(=O)c1ccc(C(C)(C)C)cc1)CCCC2,12.6 µM (active)
9,Cc1noc(C)c1C(=O)Nc1nc(-c2ccc(F)cc2)cs1,inactive
10,Nc1ccccc1C#CC(=O)c1ccccc1,14.1 µM (active)
11,CN(CCOc1ccccc1)C(=O)C1CCC(=O)N(CCN2CCOCC2)C1 (stereo not drawn),inactive
12,Cc1cc(NC(=O)COC(=O)c2ccccc2S(=O)(=O)N(C)c2ccccc2)no1,7.94 µM (active)
13,N#CC1=C(N)Oc2n[nH]c(-c3cccnc3)c2C1c1ccc([N+](=O)[O-])o1 (stereo not drawn),15.8 µM (active)
14,CCCCC1(c2ccc(F)cc2)NC(=O)N(CC(=O)N2CCN(C(=O)c3ccco3)CC2)C1=O (stereo not drawn),12.6 µM (active)
15,CC(C)(C)c1ccc(C(=O)Nc2sc3c(c2C(=O)O)CCC3)cc1,10 µM (active)
16,COc1ccc(N2CCN(CCCn3c(=S)[nH]c4ccccc4c3=O)CC2)cc1,12.6 µM (active)
17,CC1CCCC(NC(=O)c2cc(-c3ccncc3)nc3ccccc23)C1C (stereo not drawn),11.2 µM (active)
18,O=C(C#Cc1ccccc1)Nc1ccccc1F,12.6 µM (active)
19,Cc1cnc(CNC(=O)c2ccc3oc(Cc4ccccc4)nc3c2)[nH]1,14.1 µM (active)
20,COc1ccc(NS(=O)(=O)c2ccc(N3CCOCC3)c(NC(=O)c3ccc(OC)cc3)c2)cc1,11.2 µM (active)

row,SMILES,Potency
1,O=C(c1ccc(Cl)cc1)C(CN1CCCC1)c1ccccc1 (stereo not drawn),7.08 µM (active)
2,CC1CCN(C(=O)C2CCCN(c3ncnc4c3nc3n4CCCCC3)C2)CC1 (stereo not drawn),11.2 µM (active)
3,COc1ccccc1CNC(=O)c1ccc(-c2ccccc2Cl)o1,6.31 µM (active)
4,NCCCNc1nc(N)c([N+](=O)[O-])c(NC2CCCCC2)n1,2.82 µM (active)
5,CCOc1cc(/C=C2\CN(CC)C/C(=C\c3ccc(O)c(OCC)c3)C2=O)ccc1O,3.16 µM (active)
6,CC(=O)c1ccccc1OCC(O)CN1CCN(C(c2ccccc2)c2ccccc2)CC1 (stereo not drawn),3.55 µM (active)
7,O=C(Nc1ccc2[nH]ncc2c1)c1ccc(F)cc1,inactive
8,Cc1c(OC(C)C(=O)NCc2cccnc2)ccc2c3c(c(=O)oc12)CCCC3 (stereo not drawn),1.26 µM (active)
9,Cc1ccccc1-c1cc(C(=O)n2cccn2)c2cc(Cl)ccc2n1,inactive
10,CCC(=O)NCCc1cc2ccc(C)cc2[nH]c1=O,inactive
11,Cc1cccc(NCc2cccc3ccccc23)n1,14.1 µM (active)
12,N#Cc1cccc(NC(=O)Cn2c3[n+](c4ccc(C(F)(F)F)cc42)CCCCC3)c1,0.251 µM (active)
13,COC(=O)c1ccc(Sc2nnnn2-c2ccccc2)c([N+](=O)[O-])c1,12.6 µM (active)
14,Cc1ccc(-n2nc3c(=O)n(CCCC(=O)NCc4ccco4)nc(C)c3c2C)cc1,2.24 µM (active)
15,CCCSc1ccc(-c2nn(-c3ccccc3)cc2/C=C(/C#N)C(=O)NCCCOC)cc1,4.47 µM (active)
16,CN(C)S(=O)(=O)c1cc(NC(=O)C2=COCCO2)ccc1Cl,10 µM (active)
17,O[C@@H](c1cc(C(F)(F)F)nc2c(C(F)(F)F)cccc12)[C@H]1CCCCN1,0.178 µM (active)
18,C=CCNC(=O)c1oc2ccc(S(=O)(=O)N3CCCCC3)cc2c1C,11.2 µM (active)
